The full list was thinned out, with hits kept by preference.
RMI-FANCM inh – disruptors of RMI1/RMI2 association with MM2 peptide – biochemical, fluorescence polarization, human, primary screen; RMI core complex (RMI1/RMI2) binding to FANCM MM2 peptide, human; actives 0.58% (n = 70,000); RMI core complex with F-MM2 peptide; active compounds read low; FP signal (polarization) at 33 µM; in the data active means FP signal below about 40
Of the large screens only hits and unclear results are named; the others gave an inactive call; ! = repeats disagree.

NC(=O)C1Cc2ccccc2N1C(=O)c1cccs1 (stereo not given)	none
CCOc1ccc(NC(=O)NCCn2nc(-c3ccncc3)ccc2=O)cc1	none
CC(=O)Nc1ccc(NC(=O)CSc2ccc(S(=O)(=O)C(F)(F)F)cc2[N+](=O)[O-])cc1	none
O=C1c2ccccc2C(=O)c2c1cccc2S(=O)(=O)Nc1ccc(-c2ccc(NS(=O)(=O)c3cccc4c3C(=O)c3ccccc3C4=O)cc2)cc1	none
CC(C)N1CCC(CNC(=O)C(=O)NCc2ccc(F)cc2)CC1	none
Cc1ccc(-c2c(C)nn3c(NC(C)C)cc(C)nc23)cc1	none
NC(=O)C[n+]1ccc2ccccc2c1	RMI-FANCM inh 12
O=C(/C=C/c1cccs1)N1CCN(c2nc3c(F)cccc3s2)CC1	none
COc1ccc(/C=C\C(=O)c2ccc(NC(=O)C34CC5CC(CC(C5)C3)C4)cc2)cc1	none
O=C(Nc1cccc(-c2ccc(N3CCOCC3)nn2)c1)C(F)(F)F	none
COc1ccc(CC(=O)NCC(c2cccc3ccccc23)N(C)C)cc1 (stereo not given)	none
COc1ccc(C2c3sc(=O)[nH]c3SC3C4CC(C5C(=O)N(c6ccccc6)C(=O)C45)C23)cc1 (stereo not given)	none
COc1ccc(NC2=CC(=O)C=CC2=O)cc1	RMI-FANCM inh 30
CCCNC(=O)CSc1ccc(NC(=O)C2CC2)nn1	none
COc1cn(CC(=O)Nc2ccc(Br)cc2)c(CN2CCC(C)CC2)cc1=O	none
Clc1ccc2c(Nc3ccc4c(c3)OCO4)ccnc2c1	none
CC(=O)Oc1ccccc1C(=O)O	none
Clc1cccnn1	RMI-FANCM inh -3
CCCCCOc1ccc(C(=O)Nc2nc3cc4c(cc3s2)OCO4)cc1	none
O=C1c2cccc3cc([N+](=O)[O-])cc(c23)C(=O)N1CCc1ccccn1	none
Cc1ccc(C(C)C)c(OCC(=O)N=Nc2c(O)[nH]c3ccc([N+](=O)[O-])cc23)c1	RMI-FANCM inh 11
CCOC(=O)N1CCN(C(c2ccccn2)c2c(-c3ccccc3)n(O)c3ccccc23)CC1 (stereo not given)	RMI-FANCM inh 26
Cc1c(C)c2c(c(C)c1O)CC[C@@](C)(CCC[C@H](C)CCC[C@H](C)CCCC(C)C)O2	none
Cc1c(O)ccc2c(CN3CCC4(CC3)OCCO4)cc(=O)oc12	RMI-FANCM inh 25
CC(CCC(=O)O)[C@H]1CCC2C3CC[C@@H]4C[C@H](O)CC[C@]4(C)C3C[C@H](O)[C@@]21C (stereo not given in full)	none
Cc1cc(Br)ccc1OCC(=O)N1CCc2ccccc21	none
O=C(NCCOc1ccc2c(c1)OCO2)c1ccccc1C(F)(F)F	none
COc1ccccc1C1CCN(C(=O)[C@@H](C)N2CCN(c3ccc(C(F)(F)F)cn3)CC2)CC1	none
O=C(Nc1ccc(SCC(=O)N2CCc3ccccc32)nn1)c1ccccc1F	none
COc1ccc(-c2cc(-c3ccc(Cl)cc3)nc3sc(C(=O)NCCc4ccccc4)c(N)c23)cc1	RMI-FANCM inh -12
CCOC(=O)C1=C(N)CC(C(=O)OCC)=C(N)C1	RMI-FANCM inh 16
CCOC(=O)C1=C(N)C(=O)N(c2ccccc2)C1	none
CC(=O)OCC(=O)[C@@]1(O)CC[C@H]2[C@@H]3CCC4=CC(=O)CC[C@]4(C)[C@H]3C(=O)C[C@@]21C	none
O=C(Nc1cc(C(F)(F)F)ccc1Cl)c1cc2cc([N+](=O)[O-])ccc2s1	none
O=C(c1ccc(S(=O)(=O)N2CCOCC2)cc1)N1CCN(CCN2C(=O)c3cccc4cccc(c34)C2=O)CC1	none
COc1ccc(Cl)c2sc(NC(=O)c3cc(Cl)sc3Cl)nc12	none
COC(=O)c1sc2ccccc2c1NC(=O)c1ccc(Br)s1	none
Clc1cc(Cl)cc(C=NCc2ccccc2)c1	RMI-FANCM inh 21
NC(=O)c1oc2ccccc2c1NC(=O)C(=O)NCC1CCCO1 (stereo not given)	none
O=S(=O)(c1ccc(F)cc1F)N1CCN(c2ccc(-c3cccnc3)nn2)CC1	none
CCOc1ccc(-c2ccc(SCC(=O)Nc3ccc([N+](=O)[O-])cc3)nn2)cc1	none
N#Cc1ccccc1NC(=O)CSc1nnc(SCC(=O)Nc2ccccc2C#N)s1	none
NC(=O)C(C(F)(F)F)C(F)(F)F	none
Cc1cc(-c2ccccc2)nc2oc3c(SCC(=O)c4ccc(-c5ccccc5)cc4)ncnc3c12	RMI-FANCM inh 32
CCCCCC(=O)N=Nc1c(O)[nH]c2ccc([N+](=O)[O-])cc12	none
CC(=O)OCC(=O)[C@@]1(O)CCC2C3CCC4=CC(=O)CC[C@]4(C)C3C(=O)C[C@@]21C (stereo not given in full)	none
COC(=O)c1sc2ccccc2c1NC(=S)NC(=O)c1ccc(Cl)cc1	none
O=C(Nc1nnc(CCSc2ccccc2)o1)c1ccc([N+](=O)[O-])s1	none
NC(=O)C1Cc2ccccc2N1C(=O)Nc1cccs1 (stereo not given)	RMI-FANCM inh 28
Cc1[nH]c2ccccc2c1C(c1ccc(C(C)C)cc1)c1c(C)[nH]c2ccccc12	RMI-FANCM inh 29
CCCN(CCC)S(=O)(=O)c1ccc(C(=O)Nc2nc3cc4c(cc3s2)OCCO4)cc1	none
O=C(Nc1cccc(N2CCCCC2=O)c1)c1cccc(F)c1	none
NS(=O)(=O)c1ccc(CNC(=O)CCc2csc3nc(-c4ccccc4)cn23)cc1	none
O=C(Nc1ccc(F)c(C(F)(F)F)c1)C1CCN(c2ccc(-c3ccco3)nn2)CC1	none
COc1ccc(Nc2c(Cl)cc(OC)cc2Cl)cc1	none
Cc1cc(-c2ccccc2)nc2oc(C(=O)c3ccc(Cl)cc3)c(N)c12	none
CCN1CCN(c2nc3ccccc3nc2C(C#N)S(=O)(=O)c2cccs2)CC1 (stereo not given)	none
O=C(O)c1cc(O)c2c(c1)[C@@H]([C@H]1c3cc(C(=O)O)cc(O)c3C(=O)c3c(O[C@H]4O[C@H](CO)[C@@H](O)[C@H](O)[C@H]4O)cccc31)c1cccc(O[C@H]3O[C@H](CO)[C@@H](O)[C@H](O)[C@H]3O)c1C2=O	RMI-FANCM inh 22
COC(=O)c1ccc(OCC(O)CN2CCN(CCN3C(=O)c4cccc5cccc(c45)C3=O)CC2)cc1 (stereo not given)	none
N#Cc1c(-c2ccco2)cc(-c2ccco2)[nH]c1=O	none
O=C(CCc1nc2sc3c(c2c(=O)[nH]1)CCCCC3)N1CCN(c2ccccc2F)CC1	none
O=C(CCN1CCN(C(c2ccccc2)c2ccccc2)CC1)N/N=C\c1cccnc1	none
CCOC(=O)c1c(NC(=O)CCS(=O)(=O)c2ccc(Cl)cc2)sc2c1CCCCC2	none
O=C(Nc1cccc(-c2nc3cccnc3s2)c1)Nc1ccccc1Cl	none
c1c2c(cc3sc(N4CCN(c5nc6cc7c(cc6s5)OCCO7)CC4)nc13)OCCO2	none
c1csc(-c2ccnc(SCc3ccc4nonc4c3)n2)c1	none
Cc1onc(-c2c(Cl)cccc2Cl)c1C1CC(=O)Nc2ccccc2S1 (stereo not given)	none
Cc1cc(C(=O)Nc2nc3c(s2)CCC3)no1	none
COc1ccc2c(C)cc(SCC(=O)c3ccc(OC)c(OC)c3)nc2c1	none
CSc1cccc(C(=O)Nc2nnc(-c3cc(C)ccc3C)o2)c1	none
Oc1cc(O)c2c(c1)O[C@H](c1cc(O)c(O)c(O)c1)[C@H](O)[C@H]2c1c(O)cc(O)c2c1O[C@H](c1cc(O)c(O)c(O)c1)[C@H](O)[C@H]2c1c(O)cc(O)c2c1O[C@H](c1cc(O)c(O)c(O)c1)[C@H](O)C2	RMI-FANCM inh -7
O=C(CC(=O)N=Nc1c(O)[nH]c2ccccc12)N=Nc1c(O)[nH]c2ccccc12	none
O=C(CSc1nc2c([nH]c3ccccc32)c(=O)n1-c1ccc([N+](=O)[O-])cc1)N1CCc2ccccc21	none
O=S(=O)(N=C(Nc1ccc2ccccc2c1)c1ccccc1)c1ccc(Cl)cc1	none
O=Cc1cnc2ccccc2n1	none
O=C(O)c1cc(O)c2c(c1)C(=O)c1cc(O)cc(O)c1C2=O	none
C[C@]12CCC(=O)C=C1CCC1C2C(=O)C[C@@]2(C)C1CC[C@]2(O)C(=O)CO (stereo not given in full)	RMI-FANCM inh -7
O=C1CC(c2ccc(O)cc2)Oc2cc(O)cc(O)c21 (stereo not given)	none
O=c1[nH]c2c(s1)C(c1ccc(Cl)cc1)C1C3CCC(C3)C1S2 (stereo not given)	RMI-FANCM inh 16
